# PubChem BioAssay (NCI)
# This is part of a sample that, as a whole, favours compounds with a hit. Of some 83,000 tested, about 20% had one in any assay.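 Step 1: grow cells in 96-well plates. Step 2: add test compound at a single concentration. Step 3: incubate 48 h. Step 4: record percent growth.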 A number with no mark means an inactive call. Activity calls are given as the source filed them. Rule for the calls: active = growth percent below 10; inactive = the rest.
# Columns and labels:
# Assay in all cases: NCI-60 one-dose screen, 48 h (100 = growth as untreated, 0 = no growth, -100 = all killed)
# Conditions in all cases: 10 µM
# HT29 colon = tested on: HT29 colon
# SNB-75 CNS = tested on: SNB-75 CNS
# SNB-19 CNS = tested on: SNB-19 CNS
# U251 CNS = tested on: U251 CNS
# PC-3 prostate = tested on: PC-3 prostate
# SK-MEL-5 melanoma = tested on: SK-MEL-5 melanoma
# UACC-62 melanoma = tested on: UACC-62 melanoma
# LOX IMVI melanoma = tested on: LOX IMVI melanoma
# SK-MEL-28 melanoma = tested on: SK-MEL-28 melanoma
# SK-MEL-2 melanoma = tested on: SK-MEL-2 melanoma
SMILES,growth (HT29 colon),growth (SNB-75 CNS),growth (SNB-19 CNS),growth (U251 CNS),growth (PC-3 prostate),growth (SK-MEL-5 melanoma),growth (UACC-62 melanoma),growth (LOX IMVI melanoma),growth (SK-MEL-28 melanoma),growth (SK-MEL-2 melanoma)
CC(C)(C)c1ccc(N2CSC(=S)N(c3ccc(C(C)(C)C)cc3)C2)cc1,105%,76.1%,95.4%,100%,73.8%,96.3%,94.9%,101%,105%,101%
O=S(=O)(Nc1ccccn1)c1ccc(N=Nc2ccc(O)c3ncccc23)cc1,79.5%,-6.04% (active),12%,0.16% (active),-5.46% (active),-4.96% (active),-4.64% (active),13.7%,33.9%,-30.1% (active)
COc1ccc(-c2nc(-c3nc4cc(Cl)c(F)cc4[nH]3)c3ccccn23)cc1,31.5%,66.2%,55.5%,62.5%,34.6%,59.4%,74.5%,65.9%,91.8%,50%
COc1ccc(-c2nc3sc(-c4ccc(OC)cc4)c(-c4ccc(OC)cc4)n3c2/C=C/c2ccc(C(C)C)cc2)cc1,92.5%,55.9%,103%,102%,79.4%,99.9%,86.9%,98.6%,100%,84.3%
O=C(O)C(SC(C(=O)O)c1ccccc1)c1ccccc1 (stereo not given),103%,85.6%,104%,98.8%,105%,111%,95.5%,99.4%,102%,103%
O=C(O)c1ccc(Cl)cc1Nc1ccc(F)cc1,101%,83.6%,87.1%,52.3%,83.9%,102%,92.4%,43.1%,86.2%,93.4%
COc1ccc(-c2nc3ccccn3c2-c2nnc(-c3cc(OC)c(OC)c(OC)c3)o2)cc1,70.4%,59.9%,44.5%,45.8%,98.2%,44.7%,68.5%,78.1%,83.6%,92.1%
c1ccc(CSc2nnc3c4c5c(sc4nc(-c4cccnc4)n23)CCCCCC5)cc1,22.4%,74.1%,46.5%,16.8%,9.01% (active),-46% (active),34.9%,60.1%,49.2%,16.5%
COc1ccc2c(c1OC)O/C(=C\c1ncc([N+](=O)[O-])n1C)C2=O,-20.8% (active),76.6%,66.2%,55.2%,60.2%,-66.5% (active),0.211% (active),0.891% (active),-38% (active),-58.9% (active)
